Inhibition data for 60 compounds are collected here from PubChem BioAssay AID485346 (Sanford-Burnham Center for Chemical Genomics, 2010).

Structures are written as SMILES. Out of some 330,000 compounds screened, about 10,000 (3%) were called active.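 How the source made its calls: active means inhibition of at least 50% at 8 µM in the primary screen; inactive means the rest.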 Many of the other results were omitted from the sample, so actives are more common in it than they were.

Protein Mdm4 (Homo sapiens) + E3 ubiquitin-protein ligase Mdm2 (Homo sapiens), sequence (O15151 whole entry, looked up): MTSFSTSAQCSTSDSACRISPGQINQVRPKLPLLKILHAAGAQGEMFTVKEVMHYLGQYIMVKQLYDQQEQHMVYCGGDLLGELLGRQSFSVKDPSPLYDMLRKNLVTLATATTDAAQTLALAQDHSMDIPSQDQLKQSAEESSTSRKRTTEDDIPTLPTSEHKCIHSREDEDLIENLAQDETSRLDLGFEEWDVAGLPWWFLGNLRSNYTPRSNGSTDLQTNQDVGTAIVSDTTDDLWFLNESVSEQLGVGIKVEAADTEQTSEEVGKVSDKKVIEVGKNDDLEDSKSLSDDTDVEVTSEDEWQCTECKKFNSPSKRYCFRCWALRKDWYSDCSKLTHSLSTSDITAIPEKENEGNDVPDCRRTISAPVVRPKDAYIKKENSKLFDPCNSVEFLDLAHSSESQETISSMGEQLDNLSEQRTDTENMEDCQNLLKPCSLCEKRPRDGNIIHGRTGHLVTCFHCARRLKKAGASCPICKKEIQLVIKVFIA
Protein Mdm4 (Homo sapiens) + E3 ubiquitin-protein ligase Mdm2 (Homo sapiens), sequence (Q00987 whole entry, looked up): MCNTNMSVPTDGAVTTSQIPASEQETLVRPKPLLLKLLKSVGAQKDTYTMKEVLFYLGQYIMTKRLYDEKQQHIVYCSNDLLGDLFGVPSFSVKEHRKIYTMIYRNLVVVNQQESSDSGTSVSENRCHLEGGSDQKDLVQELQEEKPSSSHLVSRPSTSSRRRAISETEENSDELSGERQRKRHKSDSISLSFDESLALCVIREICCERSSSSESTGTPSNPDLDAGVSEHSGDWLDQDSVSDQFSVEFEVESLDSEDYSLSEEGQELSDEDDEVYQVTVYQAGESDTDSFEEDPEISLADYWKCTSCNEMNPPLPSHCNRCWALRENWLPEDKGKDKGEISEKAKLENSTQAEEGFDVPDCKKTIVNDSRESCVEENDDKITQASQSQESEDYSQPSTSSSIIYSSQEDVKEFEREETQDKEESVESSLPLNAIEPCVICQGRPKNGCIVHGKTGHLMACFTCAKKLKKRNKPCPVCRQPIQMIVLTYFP

The assay has as its target Protein Mdm4 (Homo sapiens) + E3 ubiquitin-protein ligase Mdm2 (Homo sapiens) (UniProt O15151+Q00987). The experiment in a line: inhibitors of human Mdm2-MdmX association, primary screen, cell-based, luminescence, split luciferase, SaOS-2, uHTS (AID 485346). Particulars: SaOS-2 split-luciferase Mdm2/MdmX complementation, at 8 µM, stronger effect = higher value.
One may read the inhibition as the change of the read-out against control, counted positive when it falls. With `O=C(NCCC1=CCCCC1)c1ccc(-n2cncn2)cc1`, the inhibition was -91.1% (inactive).

For the compound `O=C(COC(=O)/C(=C/c1cccs1)c1cccs1)NCc1ccccc1Cl`, the inhibition was -28% (inactive).

With `COc1ccc2[nH]c3c(c2c1)CCN1C(=O)C(CC(=O)NCc2cccc(C(F)(F)F)c2)C[C@H](C(=O)N2CCOCC2)[C@@]31C` (stereo not given in full), the inhibition is 17.2% (inactive).

Take `CN(C(=O)CSc1nncc2ccccc12)C1CCCCC1`: the inhibition is -30.3% (inactive).

On to `COC(=O)C1CCN(C(=O)NC2CC(=O)N(c3ccc4c(c3)OCCO4)C2)CC1` (stereo not given), for which the inhibition is -29.9% (inactive).

`CCC1(C)NC(=O)N(CC(=O)N2CCN(c3cccc(Cl)c3)CC2)C1=O` (stereo not given): the inhibition is 13.3% (inactive).

Turning to `CCc1cccc(NC(=O)COC(=O)c2cc(=O)c3ccccc3o2)c1`, the inhibition is 13.3% (inactive).

For the compound `Cc1cccc(C(=O)OC(C)CN2CCN(C)CC2)c1` (stereo not given), the inhibition was 15.4% (inactive).

`N#Cc1cccc(NC(=O)C2CCCN(C(=O)c3ccc(Cl)cc3)C2)c1` (stereo not given): the inhibition is 27.2% (inactive).

`Cc1cccc(NC(=O)CSC(N)=O)c1C`: the inhibition was 2.96% (inactive).

On to `COc1ccc(N(C(=O)c2snc(C(N)=O)c2N)C(C(=O)NC2CCCC2)c2ccc(C)o2)c(OC)c1` (stereo not given), for which the inhibition was 8.7% (inactive).

Consider `Fc1ccc(N2N=C(c3cccs3)CC2c2ccco2)c(F)c1` (stereo not given), for which the inhibition was 2.13% (inactive).

In the case of `COc1ccc(CCOC2OC(CO)C(OC(=O)/C=C/c3ccc(O)c(OC)c3)C(O[C@H]3O[C@@H](C)[C@H](O)[C@@H](O)[C@H]3O)C2O)cc1O` (stereo not given in full), the inhibition is -29.1% (inactive).

As for `O=C(NC1(C(F)(F)F)NC(=O)N(Cc2cccnc2)C1=O)c1ccccc1Cl` (stereo not given), the inhibition is 1.79% (inactive).

As for `COc1cc(C(=O)OCc2cc(=O)n3ccsc3n2)ccc1OC(C)C`, the inhibition was -18.9% (inactive).

Take `COc1ccc(/C=N/NC(=O)c2cc(-c3cccc(C)c3)nc3ccccc23)cc1O`: the inhibition is 34.6% (inactive).

For `Cc1cc(Nc2cccc(C)c2C)n2ncnc2n1`, the inhibition was -28.4% (inactive).

Consider `CN(C)CCn1c(=S)[nH]c2ccc(Cl)cc2c1=O`, for which the inhibition was 8.17% (inactive).

In the case of `Cc1ccc(C)c(OCCC(=O)OCC(=O)NC(=O)NCc2ccccc2)c1`, the inhibition was 6.63% (inactive).

Regarding `Cc1ccc(OCCNC(=O)CN2C(=O)NC3(CCCC3)C2=O)cc1`, the inhibition is 15.5% (inactive).

As to `CC1=C(C)CC(C(=O)NNC(=O)c2ccccc2O)C(C(=O)O)C1` (stereo not given), the inhibition was 60.5% (active).

On to `CCN(CC(=O)NCCCN1CCOCC1)S(=O)(=O)c1cc(Cl)ccc1Cl`, for which the inhibition was 20.3% (inactive).

For `S=C(NCc1cccnc1)Nc1ccc(Cl)cc1Cl`, the inhibition was 4.36% (inactive).

As to `CCOc1cc(/C=C/c2nc3ccccc3c(=O)[nH]2)cc(Br)c1OC`, the inhibition was 69.3% (active).

With `O=C(Cc1ccccc1)Nc1cccc(NC(=O)c2ccccc2)c1`, the inhibition is 4.35% (inactive).

As to `O=C(COC(=O)CCCN1C(=O)c2cccc3cccc(c23)C1=O)NC1CCS(=O)(=O)C1` (stereo not given), the inhibition was -2.87% (inactive).

For `CC(C(=O)Nc1ccc(O)c(C(=O)O)c1)N1C(=O)/C(=C/c2cccs2)SC1=S` (stereo not given), the inhibition is 7.51% (inactive).

With `Cc1ccc(C)c(N2CCN(S(=O)(=O)c3c(C)[nH]c(C)c3C(=O)N3CCCC3)CC2)c1`, the inhibition is 5.45% (inactive).

Consider `O=C(NCCCN1CCOCC1)c1cnn2c(-c3ccccc3)cc(-c3ccccc3)nc12`, for which the inhibition was 37.7% (inactive).

In the case of `Cc1ccccc1NC(=O)c1ccccc1NS(=O)(=O)c1cccc2cccnc12`, the inhibition was 11.2% (inactive).

Regarding `O=C(N/N=C/c1cccc(O)c1)c1cc2c(ccc3ccccc32)o1`, the inhibition was -1.11% (inactive).

As for `O=C(Nc1nnc(-c2ccc(F)cc2)s1)c1c(F)cccc1Cl`, the inhibition was 7.4% (inactive).

Regarding `COc1ccc(CNc2nc(NCc3ccc(OC)cc3)c3ncn(C4CCCC4)c3n2)cc1`, the inhibition is 60.8% (active).

Take `Cc1cc(NC(=O)CSc2nc3cc(Cl)ccc3c(=O)n2Cc2ccco2)no1`: the inhibition is 40.1% (inactive).

Take `C=C(C)COc1ccc(-c2n[nH]c(C)c2-c2ccccc2)c(O)c1`: the inhibition is 53.7% (active).

Turning to `O=C(CN1CCCCC1)NC(=O)Nc1ccccc1F`, the inhibition is 12.7% (inactive).

With `COc1ccc(CNc2nnnn2C)cc1`, the inhibition is -2.21% (inactive).

For the compound `COc1ccc(NC(=O)CS(=O)(=O)c2ccccc2)cc1`, the inhibition was -16.7% (inactive).

As to `CCN(CC(=O)Nc1c(F)cccc1F)C(=O)c1ccc(-c2ccc(C(C)=O)cc2)o1`, the inhibition was -16.4% (inactive).

`CCOC(=O)c1c(NC(=O)c2ccc(S(=O)(=O)N(C)CC3CCCO3)cc2)sc2c1CC(C)(C)NC2(C)C` (stereo not given): the inhibition was 79.5% (active).

In the case of `Oc1cccc(/C=N/Nc2ccc(Cl)nn2)c1O`, the inhibition is 68.6% (active).

In the case of `O=C(CCl)NNc1nc(-c2ccccc2)c2cc(Cl)ccc2n1`, the inhibition was 19.7% (inactive).

For `c1csc(-c2nnc(COc3ccc4c(c3)OCO4)o2)c1`, the inhibition is -40.3% (inactive).

With `O=C(CNC1CCCCC1)NCC1(c2ccccc2)CCCC1`, the inhibition was 2.11% (inactive).

`COc1ccc(C(=O)ON=C2c3ccccc3-c3ccccc32)cc1OC`: the inhibition was 7.13% (inactive).

As to `COc1cc(N=Cc2c(O)[nH]c3ccccc23)cc(OC)c1OC`, the inhibition is 80.2% (active).

Turning to `CC1CN(C(=S)Nc2ccccc2F)CC(C)O1` (stereo not given), the inhibition was 28.4% (inactive).

On to `CCc1ccccc1NC(=O)c1ccc2c(c1)CCN2S(C)(=O)=O`, for which the inhibition was 24.8% (inactive).

Regarding `O=C(CN1CCCSc2ccccc21)N1CCN(S(=O)(=O)c2ccccc2)CC1`, the inhibition is -4.66% (inactive).

Turning to `CCc1ccc(NC(=O)C(C)OC(=O)/C=C/c2cccc([N+](=O)[O-])c2)cc1` (stereo not given), the inhibition is -11% (inactive).

On to `CCN(CC)CCC(c1cc(OC)c(OC)c(OC)c1)c1c(OC)cc(OC)c2c(-c3ccccc3)cc(=O)oc12` (stereo not given), for which the inhibition was 62.7% (active).

In the case of `CCCCn1nc(C(=O)Nc2cccc(C(=O)NC3CC3)c2)c2ccccc2c1=O`, the inhibition is -19.3% (inactive).

For `CCC(C)(C(=O)Nc1ccccc1C)N(C(=O)CNC(C)=O)c1ccc(C)cc1` (stereo not given), the inhibition was -5.46% (inactive).

With `O=C(c1[nH]ncc1-c1ccc(Cl)cc1)C1CO1` (stereo not given), the inhibition was 78.2% (active).

With `N#CC1=C(N)Oc2cc(O)ccc2C1C1CCCCC1` (stereo not given), the inhibition is 64.7% (active).

Turning to `N#Cc1c(N)sc2c1CCN(C(=O)OCc1ccccc1)C2`, the inhibition was 17.8% (inactive).

On to `O=C(Nc1cccc2cccnc12)c1cccc(Cl)c1`, for which the inhibition is -3.29% (inactive).

`COCCn1cnc2c1c(=O)n(Cc1ccc(Br)cc1)c(=O)n2Cc1ccccc1`: the inhibition is 31.5% (inactive).

In the case of `CCC(=O)c1ccc(OCC(O)Cn2nc(C)c(C(C)=O)c2C)cc1` (stereo not given), the inhibition is 4.82% (inactive).

Turning to `COC(=O)CCNc1ccc2c(c1)OCCO2`, the inhibition was 60.5% (active).
